{"source": "PubChem BioAssay AID602281", "about": "(The Scripps Research Institute Molecular Screening Center, 2012)", "note": "Out of some 360,000 compounds screened, about 2,900 (0.81%) were called active. Only a selection was taken, and actives are over-represented in it overall. Values without a mark were called inactive.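 Rule for the calls: active = inhibition above the mean inhibition across every tested compound plus 3 SD (cut at about 22% in these data); inactive = the rest.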", "data": [{"biological_target": "Perilipin-5 (Homo sapiens) + 1-acylglycerol-3-phosphate O-acyltransferase ABHD5 (Homo sapiens) (UniProt Q00G26+Q8WTS1)", "sequence (Q00G26 whole entry, looked up)": "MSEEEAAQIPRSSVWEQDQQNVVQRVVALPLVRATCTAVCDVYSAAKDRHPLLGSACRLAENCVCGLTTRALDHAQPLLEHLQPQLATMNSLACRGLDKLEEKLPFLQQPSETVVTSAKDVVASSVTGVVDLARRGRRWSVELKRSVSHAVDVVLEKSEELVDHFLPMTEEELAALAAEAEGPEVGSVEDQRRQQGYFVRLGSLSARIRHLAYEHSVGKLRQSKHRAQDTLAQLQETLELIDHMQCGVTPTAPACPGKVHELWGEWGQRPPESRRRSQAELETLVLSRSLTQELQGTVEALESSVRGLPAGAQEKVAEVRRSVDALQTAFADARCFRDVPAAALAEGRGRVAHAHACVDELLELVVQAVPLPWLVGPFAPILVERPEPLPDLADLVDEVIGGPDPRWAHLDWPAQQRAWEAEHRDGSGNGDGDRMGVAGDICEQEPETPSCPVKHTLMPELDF", "sequence (Q8WTS1 whole entry, looked up)": "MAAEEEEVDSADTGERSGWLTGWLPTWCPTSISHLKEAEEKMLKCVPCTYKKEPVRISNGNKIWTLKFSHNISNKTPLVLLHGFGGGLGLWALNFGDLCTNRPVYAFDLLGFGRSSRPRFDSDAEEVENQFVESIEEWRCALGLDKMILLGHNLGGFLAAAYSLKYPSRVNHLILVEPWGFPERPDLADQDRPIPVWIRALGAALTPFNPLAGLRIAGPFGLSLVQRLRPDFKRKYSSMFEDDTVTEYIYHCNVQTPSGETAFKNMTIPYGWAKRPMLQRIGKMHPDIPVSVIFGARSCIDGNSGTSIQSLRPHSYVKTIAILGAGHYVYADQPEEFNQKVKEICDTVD", "assay": "blockers of ABHD5 binding to perilipin-5 – cell lysate, split luciferase complementation, luminescence, primary screen (AID 602281);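 note: 0% = DMSO only wells and the 100% control is not disclosed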", "conditions": "Split G. princeps luciferase complementation, 4 h, at 4 µM, stronger effect = higher value", "values": [{"smiles": "O=C(c1ccc2c(c1)C(=O)N(c1ccc(Cl)cc1)C2=O)N1CCN(c2ccccn2)CC1", "inhibition": "0.95%"}, {"smiles": "NC(=O)COc1ccc(C23CC4CC(CC(C4)C2)C3)cc1", "inhibition": "-7.75%"}, {"smiles": "CC(C)(C)C1C/C(=C/c2ccco2)C(=O)/C(=C/c2ccco2)C1", "note": "(stereo unspecified)", "inhibition": "52.8% (active)"}, {"smiles": "O=S(=O)(c1ccc2ccccc2c1)N1CCN(S(=O)(=O)N2CCOCC2)CC1", "inhibition": "-1.34%"}, {"smiles": "O=C(COC(=O)c1cnccn1)Nc1cccc2ccccc12", "inhibition": "-5.15%"}, {"smiles": "COC(C/C=C/C(=O)[C@@H](C)OCc1ccccc1)OC", "inhibition": "24.4% (active)"}, {"smiles": "CCN1CCN(CCNC(=O)c2ccc3c(c2)NC(=O)/C(=C\\c2cccc(Cl)c2)S3)CC1", "inhibition": "12.3%"}, {"smiles": "Cc1cc(C)c(NC(=O)CN2C(=O)NC(Cc3ccccc3)C2=O)c(C)c1", "note": "(stereo unspecified)", "inhibition": "3.3%"}, {"smiles": "Cc1csc2ncc(C(=O)N(Cc3ccccc3)c3ccccn3)c(=O)n12", "inhibition": "3.35%"}, {"smiles": "COC(=O)CN(c1nc(C)c(Cl)c(OC)n1)S(=O)(=O)c1ccc(C)cc1", "inhibition": "-6.3%"}, {"smiles": "Nc1cc(N2CCCCCC2)c2nonc2c1[N+](=O)[O-]", "inhibition": "3.02%"}, {"smiles": "Cc1c(CN2CCC(CO)(CCOc3ccccc3)CC2)[nH]c2ccc(Cl)cc12", "inhibition": "22.5% (active)"}, {"smiles": "CCCCN(C(C)=O)c1ccc2c(c1)C1CC2CCN1Cc1ccccc1", "note": "(stereo unspecified)", "inhibition": "-6.18%"}, {"smiles": "O=C(CCl)Nc1ccc(Sc2ccc(NC(=O)CCl)cc2)cc1", "inhibition": "28.2% (active)"}, {"smiles": "Cc1cc(C)c(NC(=O)C[N+](C)(C)CC(O)COc2cccc3ccccc23)c(C)c1", "note": "(stereo unspecified)", "inhibition": "33% (active)"}, {"smiles": "O=C(Nc1ccccc1)c1nnsc1S(=O)(=O)c1ccc(Cl)cc1", "inhibition": "58.3% (active)"}, {"smiles": "O=S(=O)(NC1CC1)c1ccc(F)c(F)c1", "inhibition": "7.64%"}, {"smiles": "COc1ccc(/C(C)=N/NC(=O)CCC(=O)Nc2ccc(Cl)cc2Cl)c(OC)c1", "inhibition": "-4.09%"}, {"smiles": "Cc1cn(C)c(=O)n(C)c1=O", "inhibition": "-0.3%"}, {"smiles": "CCOc1ccc(NC(=O)CN(C)CC(=O)Nc2cccc(Cl)c2C)cc1OCC", "inhibition": "-2.27%"}, {"smiles": "OC1CSc2nc3ccccc3n2C1", "note": "(stereo unspecified)", "inhibition": "1.22%"}, {"smiles": "CC1CCCCC1NC(=O)CSc1nnc(-c2ccncc2)n1CCCN(C)C", "note": "(stereo unspecified)", "inhibition": "3.79%"}, {"smiles": "O=C(Nc1nc(-c2ccco2)c(-c2ccco2)s1)c1ccco1", "inhibition": "25.3% (active)"}, {"smiles": "N#Cc1ccc(C2N=C(c3ccccc3)NO2)cc1", "note": "(stereo unspecified)", "inhibition": "5.57%"}, {"smiles": "Cc1ccc(S(=O)(=O)N(C)C)cc1NC(=O)c1ccccc1Br", "inhibition": "-0.6%"}, {"smiles": "O=[N+]([O-])/C=C/c1ccc2c(ccn2Cc2ccccc2)c1", "inhibition": "92% (active)"}, {"smiles": "CN(Cc1ccccc1)S(=O)(=O)c1nnc(NC(=O)c2ccccc2F)s1", "inhibition": "-11.4%"}, {"smiles": "O=S(=O)(Nc1nccs1)c1ccc2c(c1)OCCO2", "inhibition": "-5.22%"}, {"smiles": "COc1ccc(C(C(=O)NC(C)(C)C)N(C(=O)Cn2nnc3ccccc32)c2ccc(C(C)=O)cc2)cc1O", "note": "(stereo unspecified)", "inhibition": "-5.36%"}, {"smiles": "CCCC/C=C/c1cccc2nncn12", "inhibition": "-0.29%"}, {"smiles": "CCCCCNC(=O)C(c1ccc(OC)cc1)n1c(=O)c(-c2ccccc2)nc2ccccc21", "note": "(stereo unspecified)", "inhibition": "1.61%"}, {"smiles": "Cc1cccc(NC(=O)c2nc(S(=O)(=O)Cc3ccccc3)ncc2Cl)c1", "inhibition": "72.4% (active)"}, {"smiles": "CCOC(=O)CCC(=O)OCC(=O)NC(C)C1CC2CCC1C2", "note": "(stereo unspecified)", "inhibition": "-2.3%"}, {"smiles": "Cc1cccc(CN2CCN(C3CN(Cc4cn(Cc5ccccc5F)nn4)S(=O)(=O)C3)CC2)c1", "note": "(stereo unspecified)", "inhibition": "5.46%"}, {"smiles": "O=C(C(=O)N1CCc2ccccc2C1)c1c[nH]c2ccccc12", "inhibition": "0.81%"}, {"smiles": "CCn1c(SCC(=O)Nc2cc(C)ccc2C)nnc1-c1cnccn1", "inhibition": "7.43%"}, {"smiles": "COc1ccc(C2OC(=O)CC2C(=O)NC(C)C)cc1", "note": "(stereo unspecified)", "inhibition": "-1.02%"}, {"smiles": "Cc1nc2ccccn2c1C(=O)NN=C1CCN(C)CC1", "inhibition": "-0.19%"}, {"smiles": "Cc1c(CCOC(=O)c2cc([N+](=O)[O-])ccc2Cl)sc[n+]1CCCCS(=O)(=O)[O-]", "inhibition": "7.78%"}, {"smiles": "Cc1nc(-c2ccccc2)sc1-c1nc(-c2ccccc2)ncc1S(=O)(=O)c1ccccc1", "inhibition": "2.52%"}, {"smiles": "CCCCOC(=O)CNc1nnc(SCC(=O)OCC)[nH]c1=O", "inhibition": "55.4% (active)"}, {"smiles": "COc1ccc(C(=O)C(OP(=O)(OC)OC)c2ccccc2OC)cc1", "note": "(stereo unspecified)", "inhibition": "0.08%"}, {"smiles": "COc1ccc(CCNC(=O)c2nnc(CS(=O)(=O)c3ccccc3)o2)cc1OC", "inhibition": "23.8% (active)"}, {"smiles": "Clc1cccc(Cc2c(-c3cccc(Cl)c3)nc3ccc(Cl)cn23)c1", "inhibition": "-8.19%"}, {"smiles": "O=S(=O)(NCc1cccnc1)c1ccc(Cl)nc1", "inhibition": "5.93%"}, {"smiles": "COc1ccc(CNC(=O)/C(C#N)=C/c2cccc(OC)c2OC)cc1", "inhibition": "36% (active)"}, {"smiles": "CC1(Oc2cccc(F)c2)CCN(Cc2ccccc2OC(F)F)C1", "note": "(stereo unspecified)", "inhibition": "-9.44%"}, {"smiles": "O=C(CC(=O)c1cccnc1)c1ccccc1", "inhibition": "-23.9%"}, {"smiles": "CCCCN1C(N)=NC[C@@H]1CC1CCCCC1", "inhibition": "10.6%"}, {"smiles": "O=C(CSc1nnc(-c2cccnc2)n1Cc1ccco1)c1ccc(Cl)cc1", "inhibition": "22.5% (active)"}, {"smiles": "O=c1[nH][nH]c2c1[C@H](c1ccc(Cl)cc1)O[C@H](CCc1ccccc1)C2", "inhibition": "29.6% (active)"}, {"smiles": "O=C(O)c1cccnc1NC1CCCC1", "inhibition": "7.94%"}, {"smiles": "CCN(CC)c1ccc(NC(=O)c2ccc(Cl)nc2)cc1", "inhibition": "-1.77%"}, {"smiles": "O=C1c2cccnc2C(Nc2ccc(S(=O)(=O)N3CCCCCC3)cc2)N1Cc1ccccc1", "note": "(stereo unspecified)", "inhibition": "-3.06%"}, {"smiles": "Cc1ccc(CC(=O)N(C)CC(=O)N(CC(C)C)c2c(N)n(CC(C)C)c(=O)[nH]c2=O)cc1C", "inhibition": "-2.36%"}, {"smiles": "O=C1OCCOC2CCCc3oc(-c4ccccc4)c1c32", "note": "(stereo unspecified)", "inhibition": "-3.07%"}]}]}
